# According to paper PMC6212790, “How bacterial xenogeneic silencer rok distinguishes foreign from self DNA in its resident genome”:
# Over roughly 33,000 sequences, “e-score” has its median near -0.038; the highest 2% begin near 0.33. The full list was thinned out, with the highest values kept by preference.
# Target: T1, GST-Rok-C97-191 (Bacillus subtilis subsp. subtilis str. …, UniProt O34857 97-191)
# T1 sequence: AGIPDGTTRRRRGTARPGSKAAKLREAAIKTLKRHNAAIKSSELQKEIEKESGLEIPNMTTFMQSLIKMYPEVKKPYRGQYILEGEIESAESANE
# Assay: protein binding microarray; Rok is a gene silencer of Bacillus subtilis; high values mean tight binding
# Settings: protein: recombinant; tags: GST (pTH5325, pDEST15-Magic modified); dsDNA, one strand shown
# Outline: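 Each has a 25-mer constant primer and a 35-mer variable part from a de Bruijn sequence of order 10, covering every non-palindromic 8-mer at least 32 times (palindromic 16). Preference for each 8-mer is given as a rank-based, unitless enrichment score (E-score). Its range runs from 0.5 (most favored) to −0.5 (most disfavored).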
row,Sequence,binding signal
1,CGATAGAG,-0.176 E-score
2,AGCTTCTG,-0.0648 E-score
3,AAATAGAC,0.0478 E-score
4,GAGATATC,0.182 E-score
5,AACTAGAC,0.193 E-score
6,GCGTCCAA,-0.0249 E-score
7,CAAAGGAG,-0.156 E-score
8,AGCTACCT,0.209 E-score
9,ATAAATAC,0.287 E-score
10,GGTTTGGA,-0.0233 E-score
11,TAGTACTA,0.402 E-score
12,ATATAATA,0.446 E-score
13,ACAAAGTA,0.275 E-score
14,AAATTAAA,0.205 E-score
15,ACGAACTC,-0.0425 E-score
16,AAGATAAA,0.314 E-score
17,ATAATACA,0.242 E-score
18,CATTCGAA,0.101 E-score
19,AGAACTAC,0.369 E-score
20,CGTCGAAA,0.106 E-score
21,ACATCCTG,-0.137 E-score
22,ACTCGTAC,0.0277 E-score
23,AATAGCTG,0.186 E-score
24,ATACTGCA,0.287 E-score
25,AACTACCA,0.433 E-score

row,Sequence,binding signal
1,CTGGGAAG,-0.0965 E-score
2,AAACTAGA,0.354 E-score
3,AATTACTG,0.253 E-score
4,ATGTACAT,0.377 E-score
5,CATCTATC,0.201 E-score
6,CCTGACCA,-0.111 E-score
7,CTAAGATA,0.213 E-score
8,ACATCGCG,0.139 E-score
9,AGATGTAA,0.191 E-score
10,AAAGGATG,-0.047 E-score
11,GCTATCGA,0.102 E-score
12,GTATATAC,0.43 E-score
13,CGCCTACG,-0.0439 E-score
14,AGAGCCAG,-0.194 E-score
15,GACAAGGC,-0.188 E-score
16,ACTTTCGC,0.0461 E-score
17,GGTAGACC,-0.0686 E-score
18,ACTAGTCG,0.181 E-score
19,CGTGCACC,-0.199 E-score
20,GAAATTCA,0.106 E-score
21,GAGGCTGA,-0.165 E-score
22,GTTTTCTA,0.256 E-score
23,ACTATTAA,0.302 E-score
24,AGAGTGCG,-0.139 E-score
25,ATAAAATG,0.246 E-score

row,Sequence,binding signal
1,GAAGCTAC,0.309 E-score
2,CAGGGATC,-0.151 E-score
3,AAACATAT,0.276 E-score
4,GAGAACCC,-0.104 E-score
5,AAATGCTT,-0.000293 E-score
6,CAGACGGA,-0.1 E-score
7,ACATAGTA,0.298 E-score
8,ATCTAGTG,0.364 E-score
9,CTTGTGGC,-0.167 E-score
10,CTACTTCA,0.207 E-score
11,GTACAGTA,0.283 E-score
12,AATAGTTC,0.343 E-score
13,CTACTTAA,0.387 E-score
14,CCCGGTAG,-0.134 E-score
15,AAATAGCT,0.336 E-score
16,AACATCTA,0.165 E-score
17,GATAGTTA,0.373 E-score
18,AGTTGAGA,0.111 E-score
19,AGCCAACC,-0.074 E-score
20,TGCGCGCA,0.0584 E-score
21,ATATAAAC,0.33 E-score
22,CAGGTCAA,-0.108 E-score
23,ATTGTCCG,-0.0512 E-score
24,ATTTGCTG,-0.0116 E-score
25,ATGTACTC,0.178 E-score

row,Sequence,binding signal
1,CAATTTTA,0.234 E-score
2,TCAATTAA,0.161 E-score
3,GCGGGGAA,-0.189 E-score
4,GTAACTAA,0.353 E-score
5,CAGCATGA,-0.0331 E-score
6,ACATAGAT,0.33 E-score
7,AAAATCTC,0.242 E-score
8,TAAATATA,0.378 E-score
9,TGGTAGAA,0.468 E-score
10,AAAATAGT,0.404 E-score
11,ATTAGTAA,0.303 E-score
12,CCTTATAA,0.0808 E-score
13,CATGGTAG,0.188 E-score
14,AAGATAAC,0.131 E-score
15,CTACTAAA,0.379 E-score
16,GTATATTA,0.371 E-score
17,AATATCTG,0.2 E-score
18,AGCCGTTC,-0.05 E-score
19,CAAAAGGG,-0.177 E-score
20,ATACTACA,0.388 E-score
21,AGCTACGA,0.191 E-score
22,AAGGATGA,-0.0751 E-score
23,CTAGTACA,0.265 E-score
24,AATTGCTA,0.328 E-score
25,AGTAACTG,0.124 E-score

row,Sequence,binding signal
1,AAATACCG,0.37 E-score
2,GAGAACGA,-0.104 E-score
3,ACTACCAG,0.213 E-score
4,CACATTAG,0.175 E-score
5,ATTATTTA,0.37 E-score
6,ATTATTCA,0.199 E-score
7,AAATAGTG,0.215 E-score
8,AGTCCATC,-0.159 E-score
9,AGACTACA,0.0455 E-score
10,CCTAGGTA,0.144 E-score
11,AAAACTAT,0.415 E-score
12,CCTAATGC,-0.154 E-score
13,ACTCAGGC,-0.123 E-score
14,TAGAACTA,0.368 E-score
15,CAAACTAC,0.446 E-score
16,CAATATTC,0.186 E-score
17,GGACAGAC,-0.0976 E-score
18,AATCTGGA,-0.12 E-score
19,AGTAGCTA,0.37 E-score
20,GTATAACA,0.141 E-score
21,GAAGCCGA,-0.0818 E-score
22,GAATCGGA,-0.078 E-score
23,AATTTATA,0.373 E-score
24,GCACTTGA,-0.0251 E-score
25,TTGTAAAA,0.265 E-score

row,Sequence,binding signal
1,ATATACCG,0.384 E-score
2,AAATATTG,0.286 E-score
3,AGAAAATG,0.187 E-score
4,AACTAACG,0.263 E-score
5,GTAGTTAA,0.405 E-score
6,CATGTACA,0.317 E-score
7,CAGCTGCA,-0.0452 E-score
8,GAATCTCC,0.0847 E-score
9,ACAACCGG,-0.0576 E-score
10,TGACTAAA,0.0396 E-score
11,ACTACTGC,0.113 E-score
12,AAACTATC,0.36 E-score
13,CGTAAATA,0.254 E-score
14,GAACGTTC,0.053 E-score
15,AGACCTGC,-0.148 E-score
16,TAAATAAA,0.162 E-score
17,TATTTAGA,0.0799 E-score
18,CTGTACCA,-0.0649 E-score
19,ACTAACTG,0.16 E-score
20,TAACTACA,0.423 E-score
21,CTACCACA,0.343 E-score
22,CTGGCCCC,-0.197 E-score
23,CTTTAGGC,-0.0933 E-score
24,CCACTATC,0.0612 E-score
25,TACATGTA,0.417 E-score

row,Sequence,binding signal
1,ACATCATG,-0.155 E-score
2,AAGTTTAA,-0.0234 E-score
3,GCACTACC,0.0373 E-score
4,CGAATCAA,-0.196 E-score
5,ACAAGTCT,-0.182 E-score
6,GTCAAGTA,0.157 E-score
7,AACTAGTC,0.0892 E-score
8,CCGCAAGA,-0.109 E-score
9,AGAATTTG,0.161 E-score
10,TAATATTA,0.287 E-score
11,ATCAAAAT,0.231 E-score
12,ACCTCACT,-0.0237 E-score
13,CAATTCTA,0.287 E-score
14,AGATATTG,0.186 E-score
15,AAATTTAC,0.38 E-score
16,ACAATATG,0.146 E-score
17,AAATTTAA,0.299 E-score
18,CATTTCTA,0.306 E-score
19,CATCCAAC,-0.0608 E-score
20,GTCTACAA,-0.0759 E-score
21,CTAATAAG,0.127 E-score
22,ATAAGATA,0.372 E-score
23,AACTATTA,0.444 E-score
24,ATTAATAA,0.234 E-score
25,CCTGTCAG,-0.131 E-score

row,Sequence,binding signal
1,CATAGACA,-0.0183 E-score
2,TATAAATA,0.381 E-score
3,AGGAACCA,0.128 E-score
4,CAAAACAA,-0.0275 E-score
5,ATAGTTGA,0.215 E-score
6,ATCTGTAG,0.37 E-score
7,TTTAGAAA,0.175 E-score
8,ATAACTAC,0.323 E-score
9,CCCGCTCC,-0.108 E-score
10,ATTAGATC,0.0978 E-score
11,GCCATTGA,-0.0503 E-score
12,AAGGGTGC,-0.165 E-score
13,ATAGTTTA,0.354 E-score
14,AACTAGAA,0.363 E-score
15,TATGGAGA,0.0429 E-score
16,AAGCGGAC,-0.0303 E-score
17,AACCAATT,0.204 E-score
18,GAATATAC,0.293 E-score
19,CTAAAATA,0.295 E-score
20,CAAGCTGC,-0.171 E-score
21,AGTAATAA,0.238 E-score
22,ATACATAC,0.338 E-score
23,CTTTCTCA,-0.12 E-score
24,CATATATA,0.353 E-score
25,GTTAAAAC,0.0593 E-score

row,Sequence,binding signal
1,CGAAACAA,0.0284 E-score
2,CCTAAATA,0.155 E-score
3,AAAGATTA,0.212 E-score
4,AAGAAAGA,0.0949 E-score
5,GGGTAATA,0.272 E-score
6,ACATCTTC,0.0581 E-score
7,ATAGATAA,0.325 E-score
8,GAATGTAC,0.304 E-score
9,GGCGACAC,-0.0519 E-score
10,GGTCCCAA,-0.183 E-score
11,AATAAAAC,0.228 E-score
12,AGACCTGG,-0.167 E-score
13,AGAAATAT,0.346 E-score
14,ACGCGGGA,-0.0896 E-score
15,AAGTGGTC,-0.168 E-score
16,TATAACGA,0.336 E-score
17,AAACTAAA,0.296 E-score
18,TTATCCAA,0.108 E-score
19,CAATAAGA,-0.045 E-score
